Data on 3 compounds can be found in ChEMBL document CHEMBL1961873, “Compounds: GSK PKIS; Assays: Nanosyn kinase panel” (2012).

SMILES strings stand for the structures.

Test [1] concerns Epidermal growth factor receptor (Homo sapiens), P00533 [T790M]. The settings on record: at 1 µM.
In test [2] the test system is Epidermal growth factor receptor (Homo sapiens), P00533 [L858R,T790M]. The note with it: at 0.1 µM.
The test system is the same in test [3]. The note with it: at 1 µM.
The target of test [4] is Ephrin type-A receptor 2 (Homo sapiens) (UniProt P29317). The settings on record: at 0.1 µM.
The target is the same in test [5]. The note with it: at 1 µM.
The target in test [6] is T1, Ephrin type-A receptor 3 (Homo sapiens) (UniProt P29320).
T1 sequence (whole entry): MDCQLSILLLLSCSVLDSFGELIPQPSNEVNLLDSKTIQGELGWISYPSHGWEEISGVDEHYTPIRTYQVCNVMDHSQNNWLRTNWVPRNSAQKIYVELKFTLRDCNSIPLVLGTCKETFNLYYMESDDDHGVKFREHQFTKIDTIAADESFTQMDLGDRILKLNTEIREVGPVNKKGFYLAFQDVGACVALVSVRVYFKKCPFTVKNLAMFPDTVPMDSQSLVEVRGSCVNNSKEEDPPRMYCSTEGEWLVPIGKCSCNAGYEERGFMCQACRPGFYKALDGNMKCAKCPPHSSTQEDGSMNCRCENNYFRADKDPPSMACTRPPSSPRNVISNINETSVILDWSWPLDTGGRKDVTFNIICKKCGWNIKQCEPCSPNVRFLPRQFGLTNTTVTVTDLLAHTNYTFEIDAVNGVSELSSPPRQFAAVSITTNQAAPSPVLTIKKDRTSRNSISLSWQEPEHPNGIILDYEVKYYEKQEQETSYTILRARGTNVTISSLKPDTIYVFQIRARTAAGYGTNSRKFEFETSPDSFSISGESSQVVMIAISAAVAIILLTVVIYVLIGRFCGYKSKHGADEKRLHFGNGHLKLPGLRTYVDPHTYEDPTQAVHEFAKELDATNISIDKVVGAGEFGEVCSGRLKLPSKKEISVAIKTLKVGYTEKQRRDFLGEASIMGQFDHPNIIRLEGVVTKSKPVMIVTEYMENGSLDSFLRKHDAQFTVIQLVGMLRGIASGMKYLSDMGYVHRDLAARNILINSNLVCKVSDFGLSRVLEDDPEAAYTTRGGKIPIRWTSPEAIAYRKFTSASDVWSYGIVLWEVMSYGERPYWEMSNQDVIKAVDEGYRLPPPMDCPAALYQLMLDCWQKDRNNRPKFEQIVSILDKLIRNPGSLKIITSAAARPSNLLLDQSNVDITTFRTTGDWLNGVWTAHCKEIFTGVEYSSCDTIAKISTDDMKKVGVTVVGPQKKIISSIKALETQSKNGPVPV
The settings on record: at 0.1 µM.

For test [7], the target named is T1, Ephrin type-A receptor 3 (Homo sapiens). The settings on record: at 1 µM.
Test [8] concerns the target Ephrin type-A receptor 4 (Homo sapiens) (UniProt P54764). The note with it: at 0.1 µM.
Test [9] has the same target. The settings on record: at 1 µM.
Test [10] has as its target T2, Ephrin type-B receptor 2 (Homo sapiens) (UniProt P29323).
T2 sequence (whole entry): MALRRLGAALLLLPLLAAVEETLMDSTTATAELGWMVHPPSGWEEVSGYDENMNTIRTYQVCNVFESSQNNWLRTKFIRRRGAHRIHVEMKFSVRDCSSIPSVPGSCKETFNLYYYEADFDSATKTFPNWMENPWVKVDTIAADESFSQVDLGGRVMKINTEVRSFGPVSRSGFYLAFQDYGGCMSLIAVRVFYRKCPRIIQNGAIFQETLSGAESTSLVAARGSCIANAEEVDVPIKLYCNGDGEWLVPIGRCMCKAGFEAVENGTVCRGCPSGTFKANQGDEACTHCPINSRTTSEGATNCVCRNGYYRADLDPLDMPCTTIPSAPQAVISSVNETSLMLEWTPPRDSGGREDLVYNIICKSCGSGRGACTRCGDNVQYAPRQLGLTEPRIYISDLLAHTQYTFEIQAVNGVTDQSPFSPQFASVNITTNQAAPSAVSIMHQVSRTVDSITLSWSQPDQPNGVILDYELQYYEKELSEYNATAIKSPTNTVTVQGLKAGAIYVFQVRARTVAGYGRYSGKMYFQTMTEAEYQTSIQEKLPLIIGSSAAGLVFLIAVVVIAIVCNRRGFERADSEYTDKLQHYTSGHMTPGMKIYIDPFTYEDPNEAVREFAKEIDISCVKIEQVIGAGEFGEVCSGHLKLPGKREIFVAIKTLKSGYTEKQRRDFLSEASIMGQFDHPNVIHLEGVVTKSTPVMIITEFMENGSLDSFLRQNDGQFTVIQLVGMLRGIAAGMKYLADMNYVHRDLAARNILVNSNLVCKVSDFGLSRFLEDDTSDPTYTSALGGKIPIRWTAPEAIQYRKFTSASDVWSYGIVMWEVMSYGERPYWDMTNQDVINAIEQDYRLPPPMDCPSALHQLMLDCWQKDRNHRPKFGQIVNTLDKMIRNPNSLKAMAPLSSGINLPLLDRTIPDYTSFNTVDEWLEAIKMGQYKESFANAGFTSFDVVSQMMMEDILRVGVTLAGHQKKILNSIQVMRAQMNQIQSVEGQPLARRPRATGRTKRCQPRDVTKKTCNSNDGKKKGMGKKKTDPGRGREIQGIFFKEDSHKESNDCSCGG
The settings on record: at 0.1 µM.

Test [11] has as its target T2, Ephrin type-B receptor 2 (Homo sapiens). The note with it: at 1 µM.
For test [12], the target named is T3, Ephrin type-B receptor 3 (Homo sapiens) (UniProt P54753).
T3 sequence (whole entry): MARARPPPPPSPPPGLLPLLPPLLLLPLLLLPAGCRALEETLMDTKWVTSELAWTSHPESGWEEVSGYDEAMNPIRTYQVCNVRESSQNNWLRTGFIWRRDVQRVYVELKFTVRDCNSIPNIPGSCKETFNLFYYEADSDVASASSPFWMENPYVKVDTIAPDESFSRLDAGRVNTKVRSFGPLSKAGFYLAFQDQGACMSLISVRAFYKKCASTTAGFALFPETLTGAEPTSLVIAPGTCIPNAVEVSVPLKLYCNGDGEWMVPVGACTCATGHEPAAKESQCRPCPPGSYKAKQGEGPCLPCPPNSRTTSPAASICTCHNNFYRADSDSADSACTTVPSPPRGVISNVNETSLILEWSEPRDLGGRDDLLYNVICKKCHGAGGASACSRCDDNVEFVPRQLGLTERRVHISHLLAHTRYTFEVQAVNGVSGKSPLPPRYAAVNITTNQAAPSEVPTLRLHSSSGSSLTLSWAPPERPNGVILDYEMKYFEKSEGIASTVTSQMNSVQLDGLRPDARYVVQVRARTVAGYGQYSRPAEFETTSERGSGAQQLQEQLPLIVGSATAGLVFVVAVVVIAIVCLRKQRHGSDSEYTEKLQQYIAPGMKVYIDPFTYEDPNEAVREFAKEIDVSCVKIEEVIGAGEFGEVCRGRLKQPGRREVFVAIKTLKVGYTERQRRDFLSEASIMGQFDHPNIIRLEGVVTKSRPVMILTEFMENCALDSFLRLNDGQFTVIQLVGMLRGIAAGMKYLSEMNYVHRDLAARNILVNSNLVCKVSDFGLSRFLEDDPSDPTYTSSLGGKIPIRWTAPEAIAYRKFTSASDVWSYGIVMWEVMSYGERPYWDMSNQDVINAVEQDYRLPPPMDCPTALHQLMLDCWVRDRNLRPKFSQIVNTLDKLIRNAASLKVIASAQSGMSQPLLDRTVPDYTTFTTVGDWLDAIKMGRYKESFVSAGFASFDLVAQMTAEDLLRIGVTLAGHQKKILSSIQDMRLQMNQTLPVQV
The settings on record: at 0.1 µM.

The target of test [13] is T3, Ephrin type-B receptor 3 (Homo sapiens). The settings on record: at 1 µM.
Test [14] deals with T4, Ephrin type-B receptor 4 (Homo sapiens) (UniProt P54760).
T4 sequence (whole entry): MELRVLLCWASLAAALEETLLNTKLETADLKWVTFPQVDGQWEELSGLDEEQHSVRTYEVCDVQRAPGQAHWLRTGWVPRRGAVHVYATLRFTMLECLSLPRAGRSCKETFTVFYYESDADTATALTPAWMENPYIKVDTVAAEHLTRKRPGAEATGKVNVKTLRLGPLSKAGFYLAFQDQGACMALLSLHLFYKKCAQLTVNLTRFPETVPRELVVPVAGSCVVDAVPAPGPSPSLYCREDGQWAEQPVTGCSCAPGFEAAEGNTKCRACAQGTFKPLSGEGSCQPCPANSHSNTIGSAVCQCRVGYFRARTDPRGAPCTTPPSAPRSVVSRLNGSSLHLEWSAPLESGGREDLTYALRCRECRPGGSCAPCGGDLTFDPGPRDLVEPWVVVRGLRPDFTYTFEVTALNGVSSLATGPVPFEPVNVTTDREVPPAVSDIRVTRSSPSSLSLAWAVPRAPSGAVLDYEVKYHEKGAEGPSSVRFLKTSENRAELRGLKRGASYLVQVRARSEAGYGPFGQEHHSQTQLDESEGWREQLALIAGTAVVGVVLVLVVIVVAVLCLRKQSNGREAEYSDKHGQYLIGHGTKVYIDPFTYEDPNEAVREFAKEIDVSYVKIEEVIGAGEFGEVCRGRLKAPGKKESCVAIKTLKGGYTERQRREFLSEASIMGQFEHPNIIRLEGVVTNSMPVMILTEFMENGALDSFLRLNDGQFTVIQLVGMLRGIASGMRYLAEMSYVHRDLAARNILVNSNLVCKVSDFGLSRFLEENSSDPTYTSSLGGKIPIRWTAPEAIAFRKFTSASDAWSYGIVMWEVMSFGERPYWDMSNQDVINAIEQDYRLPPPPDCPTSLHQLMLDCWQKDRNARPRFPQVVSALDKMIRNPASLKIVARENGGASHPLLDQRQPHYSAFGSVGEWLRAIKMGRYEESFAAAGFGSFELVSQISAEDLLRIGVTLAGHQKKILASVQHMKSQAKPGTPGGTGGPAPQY
The settings on record: at 0.1 µM.

The target in test [15] is T4, Ephrin type-B receptor 4 (Homo sapiens). The settings on record: at 1 µM.
The target in test [16] is Receptor tyrosine-protein kinase erbB-2 (Homo sapiens) (UniProt P04626). The settings on record: at 0.1 µM.
The target is the same in test [17]. The note with it: at 1 µM.
For test [18], the target named is Receptor tyrosine-protein kinase erbB-4 (Homo sapiens) (UniProt Q15303). The settings on record: at 0.1 µM.
For test [19] the target is unchanged. The settings on record: at 1 µM.
The target in test [20] is Tyrosine-protein kinase Fer (Homo sapiens) (UniProt P16591). The settings on record: at 0.1 µM.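 Note: reported figures are averaged percent inhibition of FER.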

Sequence of Ephrin type-A receptor 4 (Homo sapiens) (P54764 whole entry): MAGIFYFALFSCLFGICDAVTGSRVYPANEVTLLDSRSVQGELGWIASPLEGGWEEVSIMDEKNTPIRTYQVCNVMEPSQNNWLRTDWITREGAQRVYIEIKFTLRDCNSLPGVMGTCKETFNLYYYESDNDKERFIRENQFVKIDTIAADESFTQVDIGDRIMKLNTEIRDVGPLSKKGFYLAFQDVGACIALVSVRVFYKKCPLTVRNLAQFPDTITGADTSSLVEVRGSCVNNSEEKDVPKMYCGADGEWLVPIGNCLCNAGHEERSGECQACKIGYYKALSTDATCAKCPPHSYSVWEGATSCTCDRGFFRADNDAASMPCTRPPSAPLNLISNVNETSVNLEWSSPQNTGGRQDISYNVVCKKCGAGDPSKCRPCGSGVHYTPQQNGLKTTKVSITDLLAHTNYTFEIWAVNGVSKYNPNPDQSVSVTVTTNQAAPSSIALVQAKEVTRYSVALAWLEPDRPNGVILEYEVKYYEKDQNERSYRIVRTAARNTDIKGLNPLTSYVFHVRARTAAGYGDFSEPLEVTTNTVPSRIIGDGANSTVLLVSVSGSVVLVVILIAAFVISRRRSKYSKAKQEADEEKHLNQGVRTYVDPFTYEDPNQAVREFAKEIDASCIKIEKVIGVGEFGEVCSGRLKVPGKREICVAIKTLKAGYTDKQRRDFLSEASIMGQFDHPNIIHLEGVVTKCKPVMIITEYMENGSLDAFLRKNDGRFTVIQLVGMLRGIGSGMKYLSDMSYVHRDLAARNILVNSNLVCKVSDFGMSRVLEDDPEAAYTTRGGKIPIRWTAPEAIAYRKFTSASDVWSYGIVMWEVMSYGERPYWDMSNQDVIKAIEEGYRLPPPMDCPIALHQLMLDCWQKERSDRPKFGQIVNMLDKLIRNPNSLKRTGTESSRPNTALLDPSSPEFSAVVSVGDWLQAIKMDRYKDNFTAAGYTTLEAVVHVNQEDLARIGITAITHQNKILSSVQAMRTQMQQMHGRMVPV
Sequence of Receptor tyrosine-protein kinase erbB-2 (Homo sapiens) (P04626 whole entry): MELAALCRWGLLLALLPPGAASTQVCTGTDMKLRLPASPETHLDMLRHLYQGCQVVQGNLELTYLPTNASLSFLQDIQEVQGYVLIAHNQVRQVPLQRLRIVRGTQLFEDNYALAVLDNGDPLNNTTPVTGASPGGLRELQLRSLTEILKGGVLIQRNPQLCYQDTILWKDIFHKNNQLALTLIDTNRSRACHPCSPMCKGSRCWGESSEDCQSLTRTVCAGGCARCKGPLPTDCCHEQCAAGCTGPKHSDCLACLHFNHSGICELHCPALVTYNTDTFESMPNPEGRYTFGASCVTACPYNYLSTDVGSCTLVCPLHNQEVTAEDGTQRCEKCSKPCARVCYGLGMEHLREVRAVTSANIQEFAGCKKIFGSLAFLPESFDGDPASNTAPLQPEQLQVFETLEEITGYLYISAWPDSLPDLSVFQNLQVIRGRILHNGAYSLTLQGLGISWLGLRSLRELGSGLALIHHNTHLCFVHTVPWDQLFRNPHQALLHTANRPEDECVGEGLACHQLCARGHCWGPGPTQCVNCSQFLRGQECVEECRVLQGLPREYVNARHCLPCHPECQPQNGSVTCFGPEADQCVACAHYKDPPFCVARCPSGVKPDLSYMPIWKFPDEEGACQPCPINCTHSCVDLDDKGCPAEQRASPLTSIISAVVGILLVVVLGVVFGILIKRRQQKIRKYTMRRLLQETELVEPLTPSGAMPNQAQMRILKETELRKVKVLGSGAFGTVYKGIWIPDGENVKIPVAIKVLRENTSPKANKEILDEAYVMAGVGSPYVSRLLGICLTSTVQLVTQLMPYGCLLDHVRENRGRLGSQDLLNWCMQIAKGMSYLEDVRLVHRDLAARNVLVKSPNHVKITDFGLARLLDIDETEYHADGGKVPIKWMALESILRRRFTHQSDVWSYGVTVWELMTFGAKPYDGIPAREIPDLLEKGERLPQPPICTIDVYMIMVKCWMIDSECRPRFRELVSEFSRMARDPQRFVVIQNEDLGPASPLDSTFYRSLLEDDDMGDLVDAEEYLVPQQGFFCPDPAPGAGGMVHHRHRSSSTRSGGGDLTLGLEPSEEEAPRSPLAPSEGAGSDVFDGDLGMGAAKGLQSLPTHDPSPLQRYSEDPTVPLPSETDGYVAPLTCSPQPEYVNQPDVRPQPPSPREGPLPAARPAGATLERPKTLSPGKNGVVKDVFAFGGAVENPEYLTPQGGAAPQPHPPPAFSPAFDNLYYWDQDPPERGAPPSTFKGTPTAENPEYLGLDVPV
Sequence of Epidermal growth factor receptor (Homo sapiens), P00533 [L858R,T790M] (P00533 whole entry T790M/L858R, looked up): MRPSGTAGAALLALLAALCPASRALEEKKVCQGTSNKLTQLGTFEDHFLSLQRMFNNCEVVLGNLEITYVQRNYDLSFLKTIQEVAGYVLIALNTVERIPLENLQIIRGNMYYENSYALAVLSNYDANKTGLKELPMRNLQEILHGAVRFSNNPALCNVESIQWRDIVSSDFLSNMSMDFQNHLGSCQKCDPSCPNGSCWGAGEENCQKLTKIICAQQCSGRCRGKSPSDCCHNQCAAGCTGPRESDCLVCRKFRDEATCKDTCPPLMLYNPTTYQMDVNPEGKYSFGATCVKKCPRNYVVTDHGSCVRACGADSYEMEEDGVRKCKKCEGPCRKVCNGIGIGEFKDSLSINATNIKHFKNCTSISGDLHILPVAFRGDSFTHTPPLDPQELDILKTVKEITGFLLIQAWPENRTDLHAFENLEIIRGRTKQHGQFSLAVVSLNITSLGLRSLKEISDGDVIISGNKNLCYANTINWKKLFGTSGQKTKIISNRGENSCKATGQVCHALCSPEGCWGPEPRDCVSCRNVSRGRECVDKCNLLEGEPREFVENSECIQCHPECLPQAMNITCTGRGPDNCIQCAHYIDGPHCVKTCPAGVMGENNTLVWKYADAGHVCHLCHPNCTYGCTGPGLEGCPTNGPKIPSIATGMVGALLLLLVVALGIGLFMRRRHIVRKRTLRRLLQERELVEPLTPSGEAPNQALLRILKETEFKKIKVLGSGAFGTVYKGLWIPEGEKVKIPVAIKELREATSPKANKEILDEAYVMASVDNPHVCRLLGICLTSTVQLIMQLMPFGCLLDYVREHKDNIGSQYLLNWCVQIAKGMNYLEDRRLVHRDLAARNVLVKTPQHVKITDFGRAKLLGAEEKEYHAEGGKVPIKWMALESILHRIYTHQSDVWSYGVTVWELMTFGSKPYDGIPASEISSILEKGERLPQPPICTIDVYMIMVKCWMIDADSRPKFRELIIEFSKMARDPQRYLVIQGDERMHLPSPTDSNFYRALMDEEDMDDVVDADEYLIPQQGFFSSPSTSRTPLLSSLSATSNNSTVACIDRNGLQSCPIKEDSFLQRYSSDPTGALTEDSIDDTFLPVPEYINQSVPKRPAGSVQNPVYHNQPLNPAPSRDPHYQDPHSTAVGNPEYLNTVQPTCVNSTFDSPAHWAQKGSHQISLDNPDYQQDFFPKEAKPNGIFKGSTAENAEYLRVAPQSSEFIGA
Sequence of Epidermal growth factor receptor (Homo sapiens), P00533 [T790M] (P00533 whole entry T790M): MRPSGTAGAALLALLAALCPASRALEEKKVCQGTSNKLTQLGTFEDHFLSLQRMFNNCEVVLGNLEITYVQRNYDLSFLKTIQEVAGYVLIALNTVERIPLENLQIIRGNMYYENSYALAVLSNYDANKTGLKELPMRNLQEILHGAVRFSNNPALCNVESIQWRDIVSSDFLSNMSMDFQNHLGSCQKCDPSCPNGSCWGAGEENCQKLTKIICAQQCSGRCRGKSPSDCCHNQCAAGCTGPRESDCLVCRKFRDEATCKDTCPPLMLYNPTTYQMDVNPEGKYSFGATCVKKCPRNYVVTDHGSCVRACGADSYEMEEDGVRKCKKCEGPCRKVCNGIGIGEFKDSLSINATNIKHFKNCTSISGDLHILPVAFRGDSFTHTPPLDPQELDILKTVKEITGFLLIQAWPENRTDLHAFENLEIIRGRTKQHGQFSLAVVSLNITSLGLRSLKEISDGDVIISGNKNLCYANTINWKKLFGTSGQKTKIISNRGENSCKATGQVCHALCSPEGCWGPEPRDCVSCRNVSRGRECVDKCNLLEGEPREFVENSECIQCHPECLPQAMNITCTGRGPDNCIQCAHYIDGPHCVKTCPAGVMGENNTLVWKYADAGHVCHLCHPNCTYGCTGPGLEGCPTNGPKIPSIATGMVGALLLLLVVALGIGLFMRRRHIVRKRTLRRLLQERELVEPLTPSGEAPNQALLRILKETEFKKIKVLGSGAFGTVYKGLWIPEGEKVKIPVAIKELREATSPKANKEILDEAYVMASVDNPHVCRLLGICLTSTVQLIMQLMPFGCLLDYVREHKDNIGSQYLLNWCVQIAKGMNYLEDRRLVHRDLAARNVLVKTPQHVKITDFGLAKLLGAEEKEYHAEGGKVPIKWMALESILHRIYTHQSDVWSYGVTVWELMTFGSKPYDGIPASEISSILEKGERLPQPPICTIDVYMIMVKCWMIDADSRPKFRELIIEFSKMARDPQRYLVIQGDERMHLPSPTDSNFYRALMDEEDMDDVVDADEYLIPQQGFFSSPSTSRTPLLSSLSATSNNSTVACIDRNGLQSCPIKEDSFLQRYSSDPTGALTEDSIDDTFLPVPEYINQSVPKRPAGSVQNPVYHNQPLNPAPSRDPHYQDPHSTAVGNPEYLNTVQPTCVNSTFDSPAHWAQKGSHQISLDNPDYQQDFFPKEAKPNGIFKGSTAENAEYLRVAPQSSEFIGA

For `COc1cccc(-n2ncc3c(N/N=C/c4ccc(S(C)(=O)=O)cc4)ncnc32)c1`, the inhibition in test [1] was 0.63%; in test [2] it was 0.79%; in test [3], 5.78%; in test [4], -3.2%; in [5] it was 1.45%; in test [6], -2.15%. Also, the inhibition was -1.2% in [7]; 7.26% in [8]; 11.7% in [9]; 5.46% in test [10]; 11.5% in test [11]; -0.24% in test [12]. The inhibition in test [13] was -2.08%; in test [14] it was -0.79%; in test [15] it was 6.93%; in [16] it was 2.7%; in test [17], 3.96%; in [18], 7.91%. The inhibition in [19] is 7.9%; in test [20], 1.13%.

On to `NS(=O)(=O)c1cccc(Nc2cc(-c3ccc(F)cc3)n[nH]2)c1`, for which the inhibition in test [1] came out at 3.89%; in test [2], 0.96%; in test [3] it was 2.35%; in test [4], 0.44%; in test [5], 0.73%; in [6], 4.22%. For the same compound, the inhibition in [7] worked out at 4.16%; in test [8] it was 8.18%; in test [9] it was 10%; in test [10], 5.43%; in test [11], 10.6%; in test [12], 3.94%. Moreover, the inhibition in [13] amounted to 2.26%; in [14], 0.66%; in test [15] it was 3.57%; in test [16] it was 1.6%; in test [17], 6.2%; in test [18] it was 5.56%. The inhibition in [19] was determined as 11.3%; in test [20] it was 5.3%.

On to `FC(F)(F)c1ccc(-c2nn3ncccc3c2-c2ccnc(Nc3ccc4c(c3)OCCO4)n2)cc1`, for which the inhibition in [1] is 7.94%; in test [2] it was 0.49%; in test [3] it was 10.3%; in test [4], 4.63%; in test [5], 3.45%; in test [6] it was 0.34%. The inhibition in test [7] is 2.49%; in [8], 1.05%; in [9], 21.2%; in [10] it was 3.69%; in test [11], 36.7%; in [12], -5.93%. For the same compound, the inhibition is -4.69% in [13]; 0.48% in test [14]; 10.2% in [15]; 3.02% in [16]; 12.5% in [17]; 6.46% in test [18]. For the same compound, the inhibition turned out to be 43.5% in test [19] and 7.67% in [20].

As usually defined, the inhibition is the change of the read-out against control, counted positive when it falls.
